Screening results: PubChem BioAssay, National Center for Advancing Translational Sciences (NCATS)
This is a sample that favours compounds with a hit; in the whole collection about 19% have one here.
DT40 TDP1 CPT: qHTS for Inhibitors of human tyrosyl-DNA phosphodiesterase 1 (TDP1): qHTS in cells in presence of CPT. AID 686979, 2013. chicken DT40 Tdp1-/-;hTDP1 cells + 20 nM CPT, ATP luminescence, 48 h. 12% of 420,000 active. Potency, µM (series often up to 46.2 µM), most hits filed as inhibitors; note: nearly all actives have a fitted effect of over 55% in size
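Chicken DT40 Tdp1-/- cells complemented with human TDP1, 400 cells/well, exposed to compounds plus 20 nM camptothecin for at least 48 h at 37 C; viability read as ATP content by CellTiter-Glo luminescence.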
TDP1 inh: qHTS Assay for Inhibitors of Tyrosyl-DNA Phosphodiesterase (TDP1) | Tyrosyl-DNA phosphodiesterase 1 (Homo sapiens), Q9NUW8 | recombinant TDP1, AlphaScreen DNA substrate cleavage | Potency, µM (doses to about 130 µM), actives largely listed as inhibitors | 0.28% of 350,000 active; note: nearly all actives have a fitted effect of over 40% in size
Target sequence (Q9NUW8 whole entry, looked up): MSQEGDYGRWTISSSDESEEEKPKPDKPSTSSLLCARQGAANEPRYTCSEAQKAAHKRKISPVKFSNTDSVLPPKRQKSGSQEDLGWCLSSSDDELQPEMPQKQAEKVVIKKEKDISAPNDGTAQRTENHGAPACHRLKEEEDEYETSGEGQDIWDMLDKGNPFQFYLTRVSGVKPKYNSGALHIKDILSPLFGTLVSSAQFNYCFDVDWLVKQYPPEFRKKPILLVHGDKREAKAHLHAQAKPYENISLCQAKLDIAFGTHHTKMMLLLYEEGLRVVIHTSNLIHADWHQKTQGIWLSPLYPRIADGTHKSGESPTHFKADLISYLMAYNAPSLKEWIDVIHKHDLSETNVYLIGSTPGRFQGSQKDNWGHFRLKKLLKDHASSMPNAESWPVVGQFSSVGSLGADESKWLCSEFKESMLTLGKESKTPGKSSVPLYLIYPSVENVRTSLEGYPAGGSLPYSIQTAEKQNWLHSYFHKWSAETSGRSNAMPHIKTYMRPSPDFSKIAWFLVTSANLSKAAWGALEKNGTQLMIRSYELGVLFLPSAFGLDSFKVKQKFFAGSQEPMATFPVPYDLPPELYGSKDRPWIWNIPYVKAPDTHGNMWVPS
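Recombinant E. coli-expressed Tdp1 (1 nM) preincubated with compound 15 min at RT, then 5'-biotin/3'-phosphotyrosine-FITC DNA substrate (15 nM) added for 5 min. AlphaScreen beads (10 ug/ml) added, 10 min RT; tyrosine-FITC cleavage read as signal loss.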
TGFb SMAD3 inh: qHTS for Inhibitors of TGF-b. 1.2% of 410,000 active. HepG2 CAGA-GFP TGF-b/SMAD3 reporter, GFP fluorescence, 18 h; TGF-beta stimulated, 500 pg/mL final. Potency, µM (top dose mostly 46.1 µM), hits mostly inhibitors; note: nearly all actives have a fitted effect of over 65% in size
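Read-out: total well GFP (ex488/em500-530) summed from mean per-cell fluorescence. Cells: HEPG2 CAGA-GFP, 1% FBS DMEM, 18 h at 37 degrees C with 500 pg/mL final TGF-beta. Unstimulated wells served as the full-inhibition control; stimulated DMSO wells = 0%.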
TDP1 cell noCPT: qHTS for Inhibitors of human tyrosyl-DNA phosphodiesterase 1 (TDP1): qHTS in cells in absence of CPT | 15% of 420,000 active | DT40 Tdp1-/- hTDP1 cells, no CPT, ATP luminescence, 48 h | AID 686978, 2013 | Potency, µM (titrated, usually from 46.2 µM), usual class: inhibitors; note: nearly all actives have a fitted effect of over 55% in size
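Camptothecin absent (DMSO only). Human TDP1-complemented DT40 knockout cells, 400 cells/well, 37 °C for minimum 48 hr; ATP measured via CellTiter-Glo, 30 min dark incubation, luminescence.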
HepG2 viability: qHTS for Inhibitors of TGF-b: Cytotox Counterscreen; HepG2 CAGA-GFP viability, ATP luminescence, 18 h; AID 588856, 2011; Potency, µM (doses to about 46.1 µM), actives largely listed as cytotoxic; 0.76% of 410,000 active
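CellTiter-Glo luminescence gave cytotoxicity after 18 hours at 37 degrees C. The cells were HepG2 CAGA-GFP in 1% FBS DMEM, stimulated with 500 pg/mL TGF-beta after compound addition. %Activity was normalised to no-cell wells (complete cell-killing) and DMSO (no toxicity), and curves were fitted and classified.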
IL1B secr inh: qHTS for Inhibitors of Inflammasome Signaling: IL-1-beta AlphaLISA Primary Screen; 4.7% of 360,000 active; AID 743279, 2014; activity change, % at 57.5 µM; THP-1 LPS/ATP IL-1B secretion, AlphaLISA, 16 h; stronger effect = lower value; in the data active = activity change below about -50%; inconclusive = mostly about -30% to -49%
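THP-1 cells pretreated 1 hr with compounds (up to 57.5 uM final), then stimulated with LPS (250 ng/mL final) plus ATP (1.25 mM final); secreted IL-1B measured by AlphaLISA after 16 hr, decreased signal indicating inhibition.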
Numbers stand for hits; [ ] = dose if it differs, or a comment. Unless noted, calls come from the whole dose curve; as a rule, active = well fitted curve in the direction sought with a large enough effect; inconclusive = small, poorly fitted or top-dose-only effect, or another doubt; inactive = no such curve, though single readings can be large; an effect the other way counts as inactive or inconclusive.

Screening COc1ccc(CCNC(=O)c2oc(=O)c3ccccc3c2-c2ccccc2)cc1OC returned DT40 TDP1 CPT inconclusive, TDP1 inh inactive, TGFb SMAD3 inh inactive, TDP1 cell noCPT inconclusive and HepG2 viability inactive.
Screening Cc1cccc(NC(=O)C2CCN(c3nnc(C)c4c(C)n(-c5ccccc5)nc34)CC2)c1C returned DT40 TDP1 CPT inactive, TDP1 inh inactive, TGFb SMAD3 inh inactive, TDP1 cell noCPT inactive and HepG2 viability inactive.
S=C(NCCc1ccccc1)N1CCCC1 was read as DT40 TDP1 CPT inactive, TGFb SMAD3 inh inactive, TDP1 cell noCPT inactive, HepG2 viability inactive and IL1B secr inh inactive.
For COc1ccc(C)cc1S(=O)(=O)NCC(c1ccco1)N1CCc2ccccc2C1 (centres undefined) the results were DT40 TDP1 CPT 29.1µM, TGFb SMAD3 inh inactive, TDP1 cell noCPT inconclusive, HepG2 viability inactive and IL1B secr inh inactive.
`O=C(Nc1nc2ccccc2[nH]1)c1cccc([N+](=O)[O-])c1` gave DT40 TDP1 CPT inactive, TDP1 inh inactive, TGFb SMAD3 inh inactive, TDP1 cell noCPT inconclusive, HepG2 viability inactive and IL1B secr inh inactive.
O=C1NC(=S)S/C1=C\c1cccc([N+](=O)[O-])c1 was read as DT40 TDP1 CPT inconclusive, TGFb SMAD3 inh inactive, TDP1 cell noCPT 13µM, HepG2 viability inactive and IL1B secr inh inactive.
For CCCn1c2ccccc2c2cnn(CC(=O)O)c(=O)c21 the results were DT40 TDP1 CPT inactive, TGFb SMAD3 inh inactive, TDP1 cell noCPT inactive, HepG2 viability inactive and IL1B secr inh inactive.
For CCn1c(SCc2ccccc2F)nc(=O)c2c(C(=O)OC)cc(C3CC3)nc21 the results were DT40 TDP1 CPT 16µM, TDP1 inh inactive, TGFb SMAD3 inh inactive, TDP1 cell noCPT inconclusive and HepG2 viability inactive.
`COc1ccc(-c2csc(C(C)(O)c3ccc(OC)cc3)n2)cc1` (centres undefined) gave DT40 TDP1 CPT 15µM, TGFb SMAD3 inh inactive, TDP1 cell noCPT inconclusive, HepG2 viability inactive and IL1B secr inh inactive.
Screening CC1CCCN(Cc2nc3c(c(=O)n(C)c(=O)n3C)n2Cc2ccc(Cl)cc2Cl)C1 (centres undefined) returned DT40 TDP1 CPT inactive, TDP1 inh inactive, TGFb SMAD3 inh inactive, TDP1 cell noCPT inactive and HepG2 viability inactive.
COc1ccccc1CNC(=O)C(=O)NCCC1CCCCN1S(=O)(=O)c1ccc(C)cc1 (centres undefined) was read as DT40 TDP1 CPT inconclusive, TGFb SMAD3 inh inconclusive, TDP1 cell noCPT inconclusive, HepG2 viability inactive and IL1B secr inh inactive.
`CCOC(=O)C1CCN(c2ncnc3c2c(-c2ccccc2)cn3-c2ccccc2)CC1` gave DT40 TDP1 CPT inconclusive, TDP1 inh inactive, TGFb SMAD3 inh inactive, TDP1 cell noCPT 23.1µM, HepG2 viability inactive and IL1B secr inh inactive.
`O=C(Nc1cccc(O)c1)c1c(O)c2ccccc2[nH]c1=O` gave DT40 TDP1 CPT 18µM, TGFb SMAD3 inh inconclusive, TDP1 cell noCPT inconclusive, HepG2 viability inactive and IL1B secr inh inactive.
`COCCn1c(=O)[nH]c2cc(C(=O)N3CCN(Cc4ccc5c(c4)OCO5)CC3)ccc2c1=O` gave DT40 TDP1 CPT inactive, TGFb SMAD3 inh inactive, TDP1 cell noCPT inactive, HepG2 viability inactive and IL1B secr inh inactive.
For FC(F)(F)c1cc(CCN2CCNC[C@@H]2c2ccccc2)cc(C(F)(F)F)c1 the results were DT40 TDP1 CPT 16µM, TDP1 inh inactive, TGFb SMAD3 inh inconclusive, TDP1 cell noCPT inconclusive, HepG2 viability inactive and IL1B secr inh inconclusive.
